CendR NRP1 mod = NRP-1/CendR interaction modulation | hit rate 0.85% among 360,000 | inhibition, % at 25 µM | AID 602438 | FAM-RPARPAR peptide binding to NRP-1, fluorescence polarization | O14786;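 active = inhibition or corrected inhibition above about 18%, plus a signal ratio from 0.5 to 1.5, limit read from the data, passing the limit was not always enough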
A3G deaminase = blocks human APOBEC3G single-stranded DNA deamination | Q9HC16 | recombinant A3G, ssDNA deamination FAM/TAMRA fluorescence | inhibition, % at 20 µM | hit rate 0.28% among 330,000;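 active = inhibition of at least 40% at 20 µM, with no more than 30% in the related APOBEC3A deaminase screen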
ADAM10 inh = inhibits human ADAM10 | recombinant ADAM10, EDANS/DABCYL FRET peptide cleavage, 3 h | inhibition, % at 7 µM | hit rate 0.62% among 370,000 | AID 720582;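 active = inhibition above a per-campaign cutoff equal to the mean of compounds falling between control-based bounds plus 3 SD, cut at about 20% in these data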
ADAM17 inh = inhibits human ADAM17. P78536. recombinant ADAM17, EDANS/DABCYL FRET peptide cleavage. inhibition, % at 6.95 µM. hit rate 0.83% among 370,000;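 active = inhibition above the mean of compounds lying between control limits plus 3 SD, set per campaign, cut at about 8.5% in these data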
A3A deaminase = inhibitors of human APOBEC3A DNA deaminase; P31941; recombinant A3A, FAM/TAMRA ssDNA deamination fluorescence; inhibition, % at 20 µM; hit rate 0.41% among 330,000;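 active = at least 40% inhibition at 20 µM here, with at most 30% in a related deaminase screen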
Target sequence (P31941 whole entry, looked up): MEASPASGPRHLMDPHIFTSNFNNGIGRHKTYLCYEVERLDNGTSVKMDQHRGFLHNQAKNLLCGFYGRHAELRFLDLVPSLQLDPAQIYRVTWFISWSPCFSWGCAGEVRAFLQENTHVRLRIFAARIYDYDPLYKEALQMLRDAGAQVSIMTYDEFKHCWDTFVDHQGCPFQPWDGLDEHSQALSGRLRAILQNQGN
Each line names hits and unclear results; the compound was inactive in the other large screens. Hits are enriched below; roughly 2.4% of the tested compounds scored in any of these assays.

COc1ccc(Br)cc1CN(C)C(=O)c1ccncc1	none
CC1(C(=O)NCCN2CCOCC2)C=CC2(CCCCC2)N1C(=O)c1ccccc1 (stereo not given)	CendR NRP1 mod 19.7
O=C1C=C(c2cccc3c2Oc2ccccc2S3)C[C@@H](c2ccc(Cl)cc2)C1	CendR NRP1 mod 29.2
Cc1ccc(NC(CC(=O)c2ccccc2)c2ccc(F)cc2)cc1 (stereo not given)	none
CCOc1ccc(Cl)cc1/C=N/O	none
CN(CCCOC(=O)CC1C=CCC1)C1CN(Cc2cn(Cc3ccccc3Cl)nn2)S(=O)(=O)C1 (stereo not given)	none (no result: CendR NRP1 mod, A3G deaminase, A3A deaminase)
CN(C)c1ccc(NC(=O)COC(=O)c2ccc3c(c2)OCO3)cc1	none
Cc1ccc(-n2c(O)c(/C=N/Nc3ccc(S(=O)(=O)N4CCOCC4)cc3[N+](=O)[O-])c3ccccc3c2=O)c(C)c1	CendR NRP1 mod 46.2
O=C(Nc1cccc(C(F)(F)F)c1)OCCN1CCN(Cc2ccccc2)CCC1=O	CendR NRP1 mod 23
CC(C)Oc1ccc(C(CCNCc2ccc(O)cc2)c2ccccc2)cc1 (stereo not given)	CendR NRP1 mod 25.1
Cc1c(CN2CCN(CC(C)(C)C)C(CCO)C2)[nH]c2ccccc12 (stereo not given)	none
O=C(Nc1cccc(Cl)c1)Nc1cc(S(=O)(=O)N2CCCCC2)ccc1Cl	ADAM10 inh 22, ADAM17 inh 9.9
Cc1cc(C)nc(NC(=S)N2CCN(c3ncc(C(F)(F)F)cc3Cl)CC2)c1	none (no result: CendR NRP1 mod, A3G deaminase, A3A deaminase)
C#CCOc1nc(C)cc(C)c1S(=O)(=O)c1ccccc1C	CendR NRP1 mod 34.6
COc1cccc(C2CC=C(C(=O)O)CN2S(=O)(=O)c2ccc(C)cc2)c1 (stereo not given)	none (no result: CendR NRP1 mod, A3G deaminase, A3A deaminase)
C[C@@H]1CN([C@H](C)CO)C(=O)c2cc(NC(=O)Nc3ccc(C(F)(F)F)cc3)ccc2O[C@H]1CN(C)S(=O)(=O)c1ccc(Cl)cc1	ADAM10 inh 25.3
Clc1ccc(-c2nc3ncccn3c2Nc2ccc3c(c2)OCO3)cc1	none
CC(COc1ccc(OC(F)(F)F)cc1)CN1CCC(C(O)(c2ccccc2)c2ccccc2)CC1 (stereo not given)	none (no result: CendR NRP1 mod, A3G deaminase, A3A deaminase)
CCCCN1CC[C@H](C)Oc2cc(Br)ccc2S1(=O)=O	none (no result: CendR NRP1 mod, A3G deaminase, A3A deaminase)
COCCN=c1scc(-c2cccs2)n1/N=C/c1ccc(O)c(O)c1O	ADAM10 inh 23.7, ADAM17 inh 14.0
COc1ccc(N2CCCN(CC(=O)Nc3ccccc3C)CC2)cc1	none (no result: CendR NRP1 mod, A3G deaminase, A3A deaminase)
COP(=O)(O)CCOCCC(CC(C)C)NC(=O)OCc1ccccc1 (stereo not given)	none (no result: CendR NRP1 mod, A3G deaminase, A3A deaminase)
OC(c1ccccc1)(c1ccccc1)C1CCN(CCCOc2ccc(OC(F)(F)F)cc2)CC1	none (no result: CendR NRP1 mod, A3G deaminase, A3A deaminase)
COc1cccc(-n2nnc3c(=O)n(CC(=O)OCc4ccccc4)cnc32)c1	CendR NRP1 mod 26.0
O=C(N1CCCCCC1)N1CCN(C(=O)N2CCCCC2)CC1	CendR NRP1 mod 28.2
Cc1oc(-c2ccc(C(F)(F)F)cc2)nc1CN(Cc1ccccn1)C[C@@H]1CCC(=O)N1	CendR NRP1 mod 31
CCCCNC(=O)[C@H]1C[C@H]1[C@@H](O)[C@H](CO)NC(=O)[C@H](CC(C)C)NC(=O)OC(C)(C)C	CendR NRP1 mod 33.8 (no result: ADAM10 inh, ADAM17 inh)
CCC(Sc1nc2n[nH]c(C)c2c(=N)n1-c1cccc(Cl)c1)C(=O)NCCOC (stereo not given)	CendR NRP1 mod 28.9
Cc1ccc(O)c(NC(=O)CSc2n[nH]c(C)c2[N+](=O)[O-])c1	none
COC(=O)c1ccc2nc(-c3cccc(Cl)c3)c(Cc3ccccc3C(F)(F)F)n2c1	none (no result: CendR NRP1 mod, A3G deaminase, A3A deaminase)
C[C@@H]1CCCN1c1cccc2c1S(=O)(=O)N1CC[C@@H](C1)O2	none (no result: CendR NRP1 mod, A3G deaminase, A3A deaminase)
OCCCc1n[nH]c(=S)n1-c1ccccc1	CendR NRP1 mod 23
Cc1cccc(OC[C@@H](O)CN2CCC(C(O)(c3ccccc3)c3ccccc3)CC2)c1	none (no result: CendR NRP1 mod, A3G deaminase, A3A deaminase)
C[C@H]1Cn2cnc(C(=O)N(C)Cc3ccccc3)c2C(=O)N1	none (no result: CendR NRP1 mod, A3G deaminase, A3A deaminase)
COc1ccc(C2=CCCCCC2)c(OC)c1OC	none (no result: A3G deaminase, A3A deaminase)
C[C@H](CO)N1C[C@H](C)[C@@H](CN(C)S(=O)(=O)c2ccc(F)cc2)Oc2c(NC(=O)Nc3ccc(C(F)(F)F)cc3)cccc2C1=O	none
Cc1oc(-c2ccc(Cl)cc2)cc1C(=O)O	CendR NRP1 mod 44.3
CCOc1ccccc1C1CC(=O)NC2=C1C(=O)CC(C)(C)C2 (stereo not given)	CendR NRP1 mod 25.7
CCOP(=O)(OCC)C(NC(=O)Nc1ccc(C)c(Cl)c1)c1ccccc1 (stereo not given)	none
CCCN1CCN(C(=O)CCCNC(=O)Cn2cnc3sc(C)c(C)c3c2=O)CC1	CendR NRP1 mod 26
CNC(=S)N/N=C/c1c(C(=O)OC)cnn1-c1ccc(Cl)cc1	none (no result: CendR NRP1 mod, A3G deaminase, A3A deaminase)
O=C(CSc1nc2ccc(Cl)cc2[nH]1)NCCc1ccccc1	CendR NRP1 mod 28
CCOC(=O)C(C)Sc1nc(=O)n2ccccc2n1 (stereo not given)	CendR NRP1 mod 19
CCOC(=O)/C(N=Nc1c(C)n(C)n(-c2ccccc2)c1=O)=C(/O)c1ccccc1	CendR NRP1 mod 32
C#CCOCCOCCOCCNc1nc(N2CCN(C(=O)[C@H](CCCCN)n3cc([C@@H](N)C(C)CC)nn3)CC2)nc(N2CCN(C(=O)[C@H](CCCCN)n3cc([C@@H](N)CC(C)C)nn3)CC2)n1 (stereo not given in full)	CendR NRP1 mod 22.2
COc1ccccc1OCC(=O)N1CCN(C(=O)COc2ccccc2OC)CC1	none
